In the library only some 2.7% were active in any assay of this set; here they are far more common.
S2 tox: viability counter-screen for ATXN expression inhibitors; 400,000 compounds, 0.49% hits; Potency, µM (doses to about 56.7 µM), hits mostly cytotoxic; S2 cells (HEK-293 line with an ATXN2-luciferase reporter) viability, CellTiter-Fluor protease fluorescence, 24 h; note: nearly all actives have a fitted effect of over 40% in size
HepG2 viability: HepG2 cytotoxicity, counter-screen for TGF-b inhibitors. Potency, µM (titrated, usually from 46.1 µM), actives largely listed as cytotoxic. 410,000 compounds, 0.76% hits. AID 588856. HepG2 CAGA-GFP viability, ATP luminescence, 18 h
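HepG2 CAGA-GFP cells (1000/well, DMEM with 1% FBS) received compound, then TGF-beta at 500 pg/mL final, and were incubated 18 hours at 37 degrees C. Viability was read by CellTiter-Glo luminescence. Media-only wells were set as complete cell-killing and DMSO as no toxicity.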
ALOX12 inh: ALOX12 (human) lipoxygenase inhibition. P18054. purified 12hLO, xylenol orange hydroperoxide absorbance. Potency, µM (doses to about 108 µM), usual class: inhibitors. 580,000 compounds, 1.1% hits
Target sequence (P18054 whole entry, looked up): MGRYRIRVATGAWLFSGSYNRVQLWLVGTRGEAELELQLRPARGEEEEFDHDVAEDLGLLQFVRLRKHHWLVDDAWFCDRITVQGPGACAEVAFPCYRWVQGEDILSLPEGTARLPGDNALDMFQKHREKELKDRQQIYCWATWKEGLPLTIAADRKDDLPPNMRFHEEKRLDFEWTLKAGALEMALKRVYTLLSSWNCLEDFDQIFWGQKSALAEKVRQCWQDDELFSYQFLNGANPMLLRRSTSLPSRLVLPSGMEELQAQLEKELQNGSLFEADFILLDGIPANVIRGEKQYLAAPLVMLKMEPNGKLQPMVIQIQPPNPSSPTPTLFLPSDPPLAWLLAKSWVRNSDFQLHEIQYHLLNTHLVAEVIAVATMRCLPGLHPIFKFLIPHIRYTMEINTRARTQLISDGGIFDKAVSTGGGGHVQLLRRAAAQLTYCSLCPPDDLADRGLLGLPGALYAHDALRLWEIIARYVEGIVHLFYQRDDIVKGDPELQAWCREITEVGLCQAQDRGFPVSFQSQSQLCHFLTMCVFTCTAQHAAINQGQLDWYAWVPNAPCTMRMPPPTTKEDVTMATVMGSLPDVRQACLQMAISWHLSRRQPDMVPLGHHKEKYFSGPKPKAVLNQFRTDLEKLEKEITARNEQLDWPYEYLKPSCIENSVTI
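Purified human 12hLO (150 nM final) in 25 mM Hepes, 0.01% Triton X-100, pH 7.0 was preincubated 15 min at room temperature with compound. Then 40 uM arachidonic acid was added, 30 min. Hydroperoxide was read by Fe-XO absorbance ratio 573/405 nm.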
TGFb inhibitor: TGF-b pathway inhibition; HepG2 CAGA-GFP TGF-b/SMAD3 reporter, GFP fluorescence, 18 h; TGF-beta stimulated, 500 pg/mL final; Potency, µM (highest dose often 46.1 µM), actives largely listed as inhibitors; 410,000 compounds, 1.2% hits; note: nearly all actives have a fitted effect of over 65% in size
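GFP signal (ex488/em500-530) from TGF-beta-stimulated HEPG2 CAGA-GFP cells, 500 pg/mL final, 18 h at 37 degrees C in DMEM plus 1% FBS, normalized to unstimulated and DMSO-stimulated controls.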
ATXN2 expr inh: reduces ATXN2 reporter expression in HEK-293 cells; 360,000 compounds, 0.72% hits; AID 1745845; Potency, µM (top dose mostly 57 µM), hits mostly inhibitors; HEK-293 ATXN2-luciferase reporter, luminescence, 24 h; note: nearly all actives have a fitted effect of over 55% in size
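ATXN2-luciferase reporter cells (luciferase flanked by upstream and downstream ATXN2 gene portions) were treated 24 h at 37 °C with compounds at up to 57 uM. SteadyGlo luminescence gave expression; GF-AFC fluorescence gave viability.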
A number is an active result; – = inactive; ? = inconclusive; · = no result shown; [ ] = dose if it differs, or a comment. Calls come from the whole dose curve; as a rule, active = well fitted curve in the direction sought with a large enough effect; inconclusive = small, poorly fitted or top-dose-only effect, or another doubt; inactive = no such curve, though single readings can be large; an effect the other way counts as inactive or inconclusive.

SMILES	S2 tox	HepG2 viability	ALOX12 inh	TGFb inhibitor	ATXN2 expr inh
CCCCCOc1ccc2c(C)c(CCCCC)c(=O)oc2c1	·	·	–	·	·
Cc1cc(C(=O)COC(=O)c2ccc3c(c2)OCO3)c(C)n1Cc1cccs1	–	–	–	–	–
Cc1cc(/C=C/C(=O)c2ccc(F)cc2)cc(C)c1O	·	·	45µM	·	·
CSc1ccc(CNC(=O)c2cc3n(n2)CC(c2ccc(Cl)cc2)OC3)cc1 (stereo not given)	·	·	–	·	·
COc1cccc(-c2nc(SCC(=O)Nc3nc(-c4ccccc4)c(C)s3)[nH]c(=O)c2C#N)c1	·	–	14.1µM	?	–
Cc1cc(SCC(=O)Nc2ccccc2C)nc(C)n1	–	–	–	–	–
COc1ccc(-c2cc(=O)c3c(O)cc(O)cc3o2)cc1	–	–	–	10µM	–
CCC(CO)[n+]1c(C)cc(/C=C2\Sc3ccccc3N2Cc2ccccc2)cc1C (stereo not given)	?	–	50µM	–	?
Cc1ccc(S(=O)(=O)C(CNC(=O)c2ccc(C(F)(F)F)cc2)c2ccco2)cc1 (stereo not given)	·	–	?	?	·
O=C(CCc1cccnc1)Nc1nc(-c2ccc3c(c2)CCO3)cs1	·	·	–	·	·
CN(C)/N=C/c1ccc(P(c2ccc(/C=N/N(C)C)o2)c2ccc(/C=N/N(C)C)o2)o1	–	–	39.8µM	–	–[11.3 µM]
OC(c1cccc(Cl)c1Cl)C(F)(F)F (stereo not given)	·	·	–	·	·
C=C[C@@H]1c2c(F)cccc2N(S(=O)(=O)c2ccc(C)cc2)[C@H](c2ccc(OC(C)=O)cc2)C1(C#N)C#N	32µM	–	–	?	?
CC(C)c1ccc2oc(=O)cc(CN3CCC(C(N)=O)CC3)c2c1	·	·	–	·	·
Cc1cc(C)n(-c2nc(Nc3ccccc3C(F)(F)F)nc(-n3nc(C)cc3C)n2)n1	?	–	?	?	22µM
O=C(O)c1[nH]c2ccccc2c1C(c1ccccc1)c1c(C(=O)O)[nH]c2ccccc12	–	–	–	–	–
CCCNC(=O)c1ccc2c(=O)c(O)c(-c3cccc(Br)c3)[nH]c2c1	–	–	–	?	22µM
O=C(O)C(c1c[nH]c2ccc(Cl)cc12)N1CCN(Cc2ccccc2)CC1 (stereo not given)	·	·	–	·	·
CCOC(=O)N1C(=O)[C@@](CC)(c2ccccc2)N1C(=O)OCC	31.6µM	–	–	?	–
COc1cc2c(cc1OC)C(C)N(C(=O)c1c(C)noc1C)CC2 (stereo not given)	?	–	–	–	·
COc1cccc2cc(C(=O)NCCOc3cccc(C)c3)c(=O)oc12	·	·	–	·	·
CCN(CC)CCN(C(=O)c1ccc(C(=O)c2ccccc2)cc1)c1nc2cc3c(cc2s1)OCO3	–	–	–	–	–
COc1ccc(NC(=O)NCc2nc(-c3cccc(Cl)c3)oc2C)cc1	·	·	–	·	·
Fc1ccc(-c2nc(CN3CCCC3c3cccs3)co2)cc1 (stereo not given)	·	·	–	·	·
Cc1cc(/C=N/n2c(COc3ccccc3)nc3ccccc3c2=O)c(O)c([N+](=O)[O-])c1	?	–	–	15.8µM	?
SMILES	S2 tox	HepG2 viability	ALOX12 inh	TGFb inhibitor	ATXN2 expr inh
O=C(N/N=C/c1cc([N+](=O)[O-])cc([N+](=O)[O-])c1O)/C(=C\c1cccs1)NC(=O)c1ccccc1	–	–	16µM	–	–
COc1cccc(C(=O)N2CCC3(CC2)NC(=O)N(c2cccc(F)c2)N3)c1OC	·	·	3.16µM	·	·
CCCCNC(=O)c1ccccc1N	·	·	–	·	·
O=C(C=P(c1ccccc1)(c1ccccc1)c1ccccc1)c1ccccc1-c1ccccc1C(=O)C=P(c1ccccc1)(c1ccccc1)c1ccccc1	·	1.6µM	?	1µM	?
CCC(C)C(=O)Nc1ccc(-c2nc3ccccc3o2)cc1 (stereo not given)	·	·	–	·	·
CCN(CC)CCNC(=O)c1nn(-c2ccc(Cl)cc2)c2c1CCc1cc(OC)ccc1-2	?	14µM	?	?	?
COc1ccc(C(C(=O)NC(C)(C)C)n2c(=O)c(-c3ccco3)nc3ccccc32)cc1 (stereo not given)	·	·	25.1µM	·	·
CC(C(=O)NN)n1nnc(N2CCOCC2)n1 (stereo not given)	–	–	?	–	·
CC(=O)N(c1nc(C)c(C(=O)Nc2ccc3cc[nH]c3c2)s1)C1CC1	·	·	–	·	·
C=CCNC(=O)NC(=O)CN(C)CC#N	·	·	–	·	·
O=C(CCCn1c2ccccc2c(=O)c2ccccc21)Nc1cccc(Cl)c1	·	–	?	13µM	?
COc1ccc(S(=O)(=O)NC[C@@H]2C=C(C)[C@H](CC(=O)NCc3ccc(C#N)cc3)C[C@H]2C(C)C)cc1	·	·	35µM	·	·
COc1ccc(-c2ccc(C(=O)NCc3ccccc3)c3occc23)c(C)c1	–	–	?	?	–

Screening data (PubChem)
